Source: PubChem (National Center for Advancing Translational Sciences (NCATS))
FEN1 inhibitor: inhibitors of human flap endonuclease 1. P39748. Recombinant FEN1 flap cleavage, fluorescence, 15 min. Potency, µM (series often up to 114 µM), inactives show at the highest dose activity change, negative = inhibition, hits mostly inhibitors. 0.35% of 390,000 active; further: on the % scale 0 is the no-effect control and ±100 the full control effect; nearly all actives have a fitted effect of over 65% in size
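Potency values derive from four-parameter Hill fits of normalized qHTS data. The reaction used 10 nM FEN1 preincubated 15 min at room temperature with compound, then 50 nM DNA substrate, read at 0 and 15 min.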
POLK inh: DNA polymerase kappa (human) inhibition; Q9UBT6; purified Pol kappa, fluorescent DNA synthesis assay, 10 min; Potency, µM (series often up to 107 µM), for the others: at the highest dose activity, negative = inhibition, actives largely listed as inhibitors; 0.53% of 400,000 active; further: on the % scale 0 is the no-effect control and ±100 the full control effect
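Fluorescent qHTS in 1536-well format: enzyme (10 nM) and compound sat 15 min at room temperature before 50 nM substrate (final) was added. Signal taken at 0 and 10 min; no-enzyme buffer wells were negative controls.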
WRN inhibitor: WRN helicase (human) inhibition; Q14191; WRN helicase unwinding, fluorescent forked duplex, kinetic; Potency, µM (top dose mostly 114 µM), inactives show at the highest dose activity change, negative = inhibition, usual class: inhibitors; 0.46% of 360,000 active; AID 651768; further: on the % scale 0 is the no-effect control and ±100 the full control effect; nearly all actives have a fitted effect of over 55% in size
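Screening of the MLSMR collection measured strand separation of a quenched forked DNA duplex (100 nM) by 20 nM WRN with 2 mM ATP, all final. Compounds were preincubated with enzyme 15 min at room temperature.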
Pol beta inh: DNA polymerase beta (human) inhibition; Potency, µM (highest dose often 114 µM), for the others: at the top dose activity change, negative = inhibition, hits mostly inhibitors; 1.3% of 340,000 active; AID 485314; P06746; Pol beta primer extension/strand displacement, fluorescence kinetic; further: on the % scale 0 is the no-effect control and ±100 the full control effect
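Pol beta (10 nM) was preincubated with compound for 15 min at room temperature. The reaction was then started with 50 nM substrate and read immediately and after a further 10 min at room temperature.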
POLI inh: blocks human DNA polymerase iota activity; Q9UNA4; Pol iota fluorescent replication assay, 10 min; Potency, µM (series often up to 115 µM), inactives show at the top dose activity, negative = inhibition, most hits filed as inhibitors; 1% of 390,000 active; AID 588590
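Pol iota at 10 nM preincubated 15 min with compounds at room temperature; reaction started with fluorescent substrate, 50 nM final. Fluorescence read kinetically at 0 and 10 min; buffer-only wells as negative control.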
Pol eta inh: inhibitors of human DNA polymerase eta | Q9Y253 | recombinant Pol eta, fluorescent DNA replication assay | Potency, µM (series often up to 114 µM), for inactives: at the highest dose activity change, negative = inhibition, usual class: inhibitors | 1.2% of 390,000 active | AID 588591; further: on the % scale 0 is the no-effect control and ±100 the full control effect
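Pol eta (10 nM) was preincubated with compounds for 15 min at room temperature, after which fluorescent replication substrate (50 nM final) was added to start the reaction. Fluorescence was read kinetically at 0 and 10 min.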
An asterisk follows results filed as active; ? = inconclusive; . = no result shown; [ ] = remark or other dose. Rows were chosen to be rich in hits. Some 2.4% of all compounds tested hit in one or more screens of this group. The call rests on the fitted dose curve; in most records, active means well fitted curve in the direction sought with a large enough effect; inconclusive means small, poorly fitted or top-dose-only effect, or another doubt; inactive means no such curve, though single readings can be large; an effect the other way counts as inactive or inconclusive. Potency means the concentration at half of the fitted maximal effect.

SMILES | FEN1 inhibitor | POLK inh | WRN inhibitor | Pol beta inh | POLI inh | Pol eta inh
CC(=O)Nc1ccc(-c2nnc(SCc3ccccc3)n2C)cc1 | -1% | -6% | . | . | 61% | .
Cc1noc(C)c1C(=O)N1CCC2(CC1)CN(c1ccccn1)C2 | . | -6%[60.1 µM] | . | . | . | .
Cc1ccccc1NC(=O)c1c(NC(=O)C(F)(F)F)sc2c1CCCCC2 | -12% | -4% | . | ? | 10% | -29%
Cc1ccccc1NC(=O)CN1C(=O)S/C(=C\c2ccc(-c3cccc(C(=O)O)c3C)o2)C1=O | -13% | ? | -11%[57.1 µM] | 35µM* | ? | ?
N#C/C(=C(/O)CN1CCCCC1)c1nc(-c2ccc(Cl)cc2)cs1 | 6% | -7% | -7%[57.1 µM] | 0% | 16% | 7%
CCCCN(CC)CCCNC(=O)C1CCN(c2nc3ccc(CC)cc3s2)CC1 | 13% | -6% | . | 3% | -2% | .
COc1cc(OC)cc(C(=O)O/N=C(\N)c2ccccn2)c1 | -5% | 9% | 7% | -2% | 19% | -5%
O=C(O)COc1ccc(/C=C/c2ccc3cccc([N+](=O)[O-])c3n2)cc1 | -4% | ? | -27%[57.1 µM] | 1% | ? | 20µM*
Oc1ccc(N=C/C=C/c2cccc(Br)c2)cc1-c1nc2ccccc2s1 | -11% | -38% | ? | 13µM* | 10µM* | ?
O=C(Nc1ccc(F)cc1F)c1cc2ccc3cccnc3c2[nH]1 | -11% | -42% | . | 18µM* | ? | -9%
O=C(CSc1ccccc1F)NC(=O)NCc1ccco1 | -1% | -24% | 4%[11.6 µM] | 10µM* | ? | ?
CN(CC(=O)NC(=O)NCc1ccccc1)CC(=O)Nc1ccc(Cl)c(C(F)(F)F)c1 | -20% | -28% | -7%[11.6 µM] | . | 89µM* | -11%
CCC(=O)N1CCc2cc(Br)cc(S(=O)(=O)N3CCCC(C(=O)NCc4ccccc4)C3)c21 (configuration not stated) | 79µM* | -12% | . | 3% | 79µM* | -7%
CCSC[C@H](NC(=O)[C@H](C)NC(=O)[C@@H](N)Cc1ccc(O)cc1)C(=O)N[C@@H](CC(=O)O)C(=O)N[C@H](C(=O)N[C@@H](C)C(=O)N[C@H](C(=O)N[C@@H](CSCC)C(=O)N[C@H](C(=O)N[C@H](C(=O)N[C@@H](Cc1cnc[nH]1)C(=O)N[C@@H](CCCNC(=N)N)C(=O)N[C@@H](CC(C)C)C(=O)N[C@@H](C)C(=O)NCC(=O)N[C@@H](CC(C)C)C(=O)N[C@@H](CC(C)C)C(=O)N[C@@H](CO)C(=O)N[C@@H](CCCNC(=N)N)C(=O)N[C@@H](CO)C(=O)NCC(=O)NCC(=O)N[C@H](C(=O)N[C@H](C(=O)N[C@@H](CCCCN)C(=O)N[C@@H](CC(N)=O)C(=O)N[C@@H](CC(N)=O)C(=O)N[C@@H](Cc1ccccc1)C(=O)N[C@H](C(=O)N1CCC[C@H]1C(=O)N[C@H](C(=O)N[C@@H](CC(N)=O)C(=O)N[C@H](C(=O)NCC(=O)N[C@@H](CO)C(=O)N[C@@H](CCCCN)C(=O)N[C@@H](C)C(=O)N[C@@H](Cc1ccccc1)C(N)=O)C(C)C)[C@@H](C)O)C(C)C)C(C)C)C(C)C)[C@@H](C)O)C(C)C)[C@@H](C)O)[C@@H](C)O | . | 19%[60.1 µM] | . | . | . | .
O=C(O)CC/C=C\CC[C@@H]1[C@@H](N2CCCCC2)[C@@H](O)C[C@@H]1OCc1ccc(-c2ccccc2)cc1 | . | -9%[19.4 µM] | . | . | . | .
CCn1c(SCC(=O)N/N=C/C(C)=C\c2ccco2)nnc1-c1ccccc1 | 7% | ? | -5%[11.6 µM] | 28µM* | 45µM* | ?
CNC(=O)[C@H]1O[C@@H](n2cnc3c(N)ncnc32)[C@H](O)[C@H]1O | . | . | . | 25%[57.1 µM] | 11%[58.9 µM] | -3%[57.1 µM]
Fc1ccc(Br)cc1C1C=C(c2ccc(Br)s2)Nc2ncnn21 (configuration not stated) | 9% | -9% | -33% | 10µM* | ? | 28µM*
O=C(C[n+]1ccccc1Cl)c1ccccc1 | -13% | -14% | . | . | 37% | .
CN(c1ccc(C(=O)NCc2ccco2)cc1)S(C)(=O)=O | 5% | -21% | 2% | 0% | 10% | 11%
CCCCCCCCCCCCCCCCn1cc[n+](Cc2ccccc2)c1C | . | -15%[60.1 µM] | . | . | . | .
O=C(CSc1nnc(-c2ccc(Cl)cc2)o1)N1CCN(c2ccccc2)CC1 | . | . | . | 32µM* | . | .
Cc1[nH]n(-c2ccccc2)c(=O)c1N=Nc1c(O)cc(S(=O)(=O)N(C)C)c2ccccc12 | -21% | -9% | -4% | . | 30% | 89µM*
Clc1ccc(-c2nnc3sc(Cc4cccs4)nn23)c(Cl)c1 | -2% | -13% | -3% | ? | 12% | -17%
O=C(Cc1ccc(S(=O)(=O)N2CCCCC2)s1)Nc1cccc2ccccc12 | 4% | -17% | 16% | 7% | 21% | -12%
